Unmarked numbers belong to inactive results. For part of these data: Measured potencies and affinities stand elsewhere. Calls of active or inactive are those of the source. Unless noted, no rule for the calls is given here.
Key:
[1] = antimalarial activity against Dd2 strain (AID 2302;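 active = growth inhibition above 50% at the single 2 µM test dose, taken to imply half-maximal potency below 2 µM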;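 also: 0% = DMSO untreated growth and 100% = chloroquine plus artemisinin killed control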); details: P. falciparum Dd2 in RBCs, LDH growth readout, 72 h; at 2 µM; hits give high values
[2] = HepG2 cytotoxicity, primary screen, cytotoxicity control for P. falciparum antimalarial project, cell-based, ATP luminescence (AID 2303;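 active = inhibition above 50%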;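 also: 0% = DMSO wells and 100% = digitonin-killed cells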); details: HepG2 viability, 24-48 h, at 10 µM, hits give high values
[3] = target: L-lactate dehydrogenase (Plasmodium falciparum (isolate CDC / Honduras)) (UniProt Q27743); test: PfLDH activity inhibition – cell lysate, 3D7 strain, counter-screen for P. falciparum growth inhibition project (AID 2304);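 also: 0% = vehicle and 100% = reference inhibitor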; details: P. falciparum 3D7 crude extract, LDH APAD/NBT absorbance; at 2 µM; hits give high values
Sequence of L-lactate dehydrogenase (Plasmodium falciparum (isolate CDC / Honduras)) (Q27743 whole entry, looked up): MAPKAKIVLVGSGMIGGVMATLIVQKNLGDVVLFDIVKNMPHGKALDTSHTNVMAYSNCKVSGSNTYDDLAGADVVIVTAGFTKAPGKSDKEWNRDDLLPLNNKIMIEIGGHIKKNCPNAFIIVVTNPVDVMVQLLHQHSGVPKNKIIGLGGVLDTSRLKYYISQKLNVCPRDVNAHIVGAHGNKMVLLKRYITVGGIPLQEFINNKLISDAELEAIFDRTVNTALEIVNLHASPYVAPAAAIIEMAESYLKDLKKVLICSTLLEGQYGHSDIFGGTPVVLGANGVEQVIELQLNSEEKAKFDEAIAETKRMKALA

[4] = inhibition of 3D7 malaria parasite growth – strain 3D7 (AID 2306);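 also: 0% = DMSO wells and 100% = chloroquine plus artemisinin control wells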; details: P. falciparum 3D7 erythrocytic growth, LDH absorbance, 72 h; at 2 µM; hits give high values
[5] = target: Calcium-dependent protein kinase 1 (Plasmodium falciparum (isolate 3D7)) (UniProt P62344); test: PfCDPK1 kinase inhibitors, biochemical, TCAMS library (AID 1159585; cut-off not given, nearly all actives have IC50 up to about 0.98 µM;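 also: inhibitors leave more ATP so luminescence rises with inhibition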); details: recombinant PfCDPK1, Kinase-Glo ATP depletion luminescence
Sequence of Calcium-dependent protein kinase 1 (Plasmodium falciparum (isolate 3D7)) (P62344 whole entry, looked up): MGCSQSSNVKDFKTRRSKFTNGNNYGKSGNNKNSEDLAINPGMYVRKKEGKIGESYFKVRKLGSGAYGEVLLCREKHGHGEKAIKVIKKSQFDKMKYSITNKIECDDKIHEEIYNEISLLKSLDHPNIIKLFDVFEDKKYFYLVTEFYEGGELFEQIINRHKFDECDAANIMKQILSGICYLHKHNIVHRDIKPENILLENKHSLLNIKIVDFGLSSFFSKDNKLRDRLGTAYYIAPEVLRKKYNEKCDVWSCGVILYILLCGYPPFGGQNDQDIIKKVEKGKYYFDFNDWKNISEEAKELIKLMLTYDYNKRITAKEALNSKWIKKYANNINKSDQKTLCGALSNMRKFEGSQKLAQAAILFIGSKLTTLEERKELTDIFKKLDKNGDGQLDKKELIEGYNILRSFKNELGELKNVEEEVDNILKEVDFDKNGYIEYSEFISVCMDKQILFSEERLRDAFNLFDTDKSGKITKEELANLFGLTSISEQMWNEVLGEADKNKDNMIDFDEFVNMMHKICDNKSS

[6] = target: Plasmodium falciparum protein kinase 6 (PK6, PF3D7_1337100) (UniProt Q8IDW1); test: PfPK6 kinase inhibitors, biochemical, TCAMS library (AID 1159586); details: recombinant PfPK6, Kinase-Glo ATP depletion luminescence
Sequence of Plasmodium falciparum protein kinase 6 (PK6, PF3D7_1337100) (Q8IDW1 1-305): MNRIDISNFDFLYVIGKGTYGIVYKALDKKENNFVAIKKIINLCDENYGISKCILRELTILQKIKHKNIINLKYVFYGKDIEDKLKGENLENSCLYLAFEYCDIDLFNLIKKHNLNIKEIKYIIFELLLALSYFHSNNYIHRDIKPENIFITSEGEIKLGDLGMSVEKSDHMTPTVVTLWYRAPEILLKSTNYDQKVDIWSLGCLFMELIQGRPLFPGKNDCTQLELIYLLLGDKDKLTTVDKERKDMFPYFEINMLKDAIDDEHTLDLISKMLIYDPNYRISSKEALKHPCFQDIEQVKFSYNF

[7] = target: Protein kinase 7 (PK7), Plasmodium falciparum 3D7 (PF3D7_0213400) (UniProt Q7YTF7); test: inhibition of Plasmodium PK7 catalytic activity – biochemical, TCAMS antimalarial set, Kinase-Glo luminescence (AID 1159587); details: recombinant PfPK7, Kinase-Glo ATP depletion luminescence
Sequence of Protein kinase 7 (PK7), Plasmodium falciparum 3D7 (PF3D7_0213400) (Q7YTF7 1-343): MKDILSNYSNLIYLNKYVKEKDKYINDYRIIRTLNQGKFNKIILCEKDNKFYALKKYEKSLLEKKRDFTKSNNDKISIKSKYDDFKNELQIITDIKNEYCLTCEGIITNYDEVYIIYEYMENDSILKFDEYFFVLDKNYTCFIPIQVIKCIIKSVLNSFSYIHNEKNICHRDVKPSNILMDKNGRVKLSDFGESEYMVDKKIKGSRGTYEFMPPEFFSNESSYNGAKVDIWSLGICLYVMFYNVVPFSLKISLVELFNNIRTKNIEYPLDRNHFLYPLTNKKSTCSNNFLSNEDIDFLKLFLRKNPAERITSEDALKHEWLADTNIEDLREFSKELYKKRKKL

[8] = target: Calcium-dependent protein kinase 4 (Plasmodium falciparum (isolate 3D7)) (UniProt Q8IBS5); test: PfCDPK4 kinase inhibitors, biochemical, TCAMS library (AID 1159588; cut-off not given, nearly all actives have IC50 up to about 0.91 µM); details: recombinant PfCDPK4, Kinase-Glo ATP depletion luminescence
Sequence of Calcium-dependent protein kinase 4 (Plasmodium falciparum (isolate 3D7)) (Q8IBS5 whole entry, looked up): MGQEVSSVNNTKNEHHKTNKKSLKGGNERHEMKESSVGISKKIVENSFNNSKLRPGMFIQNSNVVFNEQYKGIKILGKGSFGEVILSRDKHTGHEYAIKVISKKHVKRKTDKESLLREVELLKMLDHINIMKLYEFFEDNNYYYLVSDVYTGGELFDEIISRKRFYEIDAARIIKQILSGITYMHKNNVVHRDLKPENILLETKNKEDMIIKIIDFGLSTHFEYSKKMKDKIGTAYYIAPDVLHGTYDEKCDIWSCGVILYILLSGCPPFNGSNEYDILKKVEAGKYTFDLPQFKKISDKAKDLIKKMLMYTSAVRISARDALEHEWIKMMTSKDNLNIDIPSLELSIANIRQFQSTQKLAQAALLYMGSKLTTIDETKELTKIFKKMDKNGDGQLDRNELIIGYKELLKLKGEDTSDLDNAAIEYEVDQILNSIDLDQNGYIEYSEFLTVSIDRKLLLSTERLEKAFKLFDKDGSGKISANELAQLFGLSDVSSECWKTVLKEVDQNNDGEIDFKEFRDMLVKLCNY

Row | SMILES | growth inhibition [1] | inhibition [2] | inhibition [3] | growth inhibition [4] | outcome [5] | outcome [6] | outcome [7] | outcome [8]
1 | CCc1cn2c3c(cc(C(=O)N[C@@H](Cc4ccccc4)[C@H](O)CNC4CCC4)cc13)N(C)S(=O)(=O)CC2 | 98% (active) | -4% | -3% | 98% (active) | inactive | inactive | inactive | inactive
2 | CC[C@H](C)CNC(=O)c1cncc(-c2ccc(CNCCCc3ccccc3)cc2)c1 | 99% (active) | 19% | -2% | 101% (active) | inactive | inactive | inactive | inactive
3 | Nc1nc(Nc2cccc(O)c2)nc2ccccc12 | 79% (active) | 25% | 4% | 96% (active) | inactive | inactive | inactive | inactive
4 | COc1ccc(CCNCCCCCCNCCc2ccc(-c3ccccc3)cc2)cc1OC | 35% | 100% (active) | 1% | 99% (active) | inactive | inactive | inactive | inactive
5 | COc1ccc2nccc([C@@H](O)CN3CCC(NC(=O)c4ccc(-c5ccccc5)s4)CC3)c2c1 | 81% (active) | 10% | -6% | 100% (active) | inactive | inactive | inactive | inactive
6 | CCn1c(-c2nonc2N)nc2cnc(Oc3cccc(NC(=O)c4ccc(OCCN5CCCCC5)cc4)c3)cc21 | 7% | 16% | -1% | 98% (active) | inactive | inactive | inactive | inactive
7 | Oc1ccccc1CCNC1CCc2ccccc2C1 (configuration not stated) | 95% (active) | -4% | 4% | 96% (active) | inactive | inactive | inactive | inactive
8 | CC(C)N1CCC(N(Cc2ccc(-c3ccc(C(F)(F)F)cc3)cc2)C(=O)Cn2c(CCc3cccc(F)c3F)nc(=O)c3cccnc32)CC1 | 80% (active) | 100% (active) | 6% | 100% (active) | inactive | inactive | inactive | inactive
9 | Nc1cccc(CNCc2ccc(-c3ccc(-c4nc5ccccc5[nH]4)s3)cc2)c1 | 93% (active) | 12% | 4% | 100% (active) | inactive | inactive | inactive | inactive
10 | O=C(Nc1cccc(CN2CCCN(Cc3cccnc3)CC2)c1)c1ccc(Cl)c(Cl)c1 | 19% | 16% | -2% | 84% (active) | inactive | inactive | inactive | inactive
11 | O=C(Nc1ccc(Oc2ccccc2)cc1)N1CCC(CCN2CCC(c3c[nH]c4ccccc34)CC2)CC1 | 36% | 42% | 7% | 100% (active) | inactive | inactive | inactive | inactive
12 | O=C(NCCCCN1CCC(C(c2ccccc2)c2ccccc2)CC1)c1ccc(NC(=O)c2ccc(Cl)cc2)cc1 | 47% | 12% | -2% | 100% (active) | inactive | inactive | inactive | inactive
13 | Cc1noc(-c2ccccc2)c1NC(=O)N1CCN(CCCCCCNC(=O)/C=C/c2ccc(Cl)c(Cl)c2)CC1 | 1% | 6% | 2% | 95% (active) | inactive | inactive | inactive | inactive
14 | CS(=O)(=O)c1ccc(-c2cnc(N)c(-c3ccc(O)cc3)c2)cc1 | 94% (active) | 38% | 2% | 84% (active) | inactive | inactive | inactive | inactive
15 | COc1cccc(Nc2c(C(N)=O)cnc3ccc(-c4ccccc4)cc23)c1 | 99% (active) | 2% | -2% | 98% (active) | inactive | inactive | inactive | inactive
16 | COc1ccc(NC(=O)/C=C/c2ccc(-c3ccccc3)cc2)cc1N1CCN(C)CC1 | 46% | 21% | 6% | 90% (active) | inactive | inactive | inactive | inactive
17 | CC(=O)Nc1cccc(C(=O)Nc2cccc(-c3ccc(-c4nc5c(C)cccc5[nH]4)cc3)c2)c1 | 12% | 29% | -1% | 95% (active) | inactive | inactive | inactive | inactive
18 | CCNC(=O)Nc1ccc(-c2cccc(-c3nc4c(C)cccc4[nH]3)c2)cc1 | 34% | 16% | -8% | 91% (active) | inactive | inactive | inactive | inactive
19 | O=c1cc(N2CCNCC2)c(Cl)nn1Cc1ccc(NS(=O)(=O)c2ccc(Oc3ccccc3)cc2)cc1 | -5% | 3% | -6% | 102% (active) | inactive | inactive | inactive | inactive
20 | COc1ccc(CCn2c(=N)c(C(=O)NCc3ccc(C)cc3)cc3c(=O)n4ccccc4nc32)cc1 | 16% | 13% | -3% | 97% (active) | inactive | inactive | inactive | inactive

Row | SMILES | growth inhibition [1] | inhibition [2] | inhibition [3] | growth inhibition [4] | outcome [5] | outcome [6] | outcome [7] | outcome [8]
21 | O=C(Nc1ccc(Cl)cc1)c1ccc(CN2CCCN(Cc3ccccc3)CC2)cc1 | 2% | 46% | 1% | 96% (active) | inactive | inactive | inactive | inactive
22 | COc1c(C2CCN(CCCCNC(=O)C=Cc3cc4cc(Cl)ccc4o3)CC2)ccc2c1CCCC2 | 19% | 33% | 2% | 87% (active) | inactive | inactive | inactive | inactive
23 | COc1ccc(CNCc2ccc(-c3ccc(-c4nc5c(C)cccc5[nH]4)s3)cc2)cc1 | 89% (active) | 54% (active) | 3% | 100% (active) | inactive | inactive | inactive | inactive
24 | COc1ccc(CCN(C)CCCN2CCC(NC(=O)c3cccc4c(=O)c5ccccc5sc34)CC2)cc1OC | 79% (active) | 67% (active) | 4% | 97% (active) | inactive | inactive | inactive | inactive
25 | COc1cccc2c(NN=Cc3ccccc3[N+](=O)[O-])ccnc12 | 43% | 8% | -3% | 99% (active) | inactive | inactive | inactive | inactive
26 | COc1ccc(Cl)cc1-c1nc(C(=O)NCCN2CCCCC2)c(C)s1 | 10% | 16% | -7% | 97% (active) | inactive | inactive | inactive | inactive
27 | CCc1c(C)nc(-n2nc(C)cc2NC(=O)CCc2ccccc2)[nH]c1=O | 97% (active) | 48% | -1% | 97% (active) | inactive | inactive | inactive | inactive
28 | Brc1ccc(Nc2ccnc3cc(-c4nccs4)ccc23)cc1Oc1ccnc2cc(-c3nccs3)ccc12 | 83% (active) | 15% | -4% | 91% (active) | inactive | inactive | inactive | inactive
29 | Cc1nc2c(=O)sc3ccccc3c2n1Cc1ccccc1 | 26% | -1% | 1% | 95% (active) | inactive | inactive | inactive | inactive
30 | COc1ccc2nc(C)cc(Nc3ccc(Oc4ccc5ccccc5c4Cl)c(Cl)c3)c2c1 | 98% (active) | 32% | 7% | 100% (active) | inactive | inactive | inactive | inactive
31 | C[C@@]12C[C@@H](Nc3nc(NCCc4ccc(O)cc4)nc(N4CCNCC4)n3)C[C@@H](C1)c1cccc(Cl)c1O2 | 47% | 92% (active) | 4% | 101% (active) | inactive | inactive | inactive | inactive
32 | Cc1cccc2c(/C=C/C(=O)NC3CCC(CCN4CCc5ccc(C#N)cc5CC4)CC3)c[nH]c12 (configuration not stated) | 49% | 18% | -1% | 91% (active) | inactive | inactive | inactive | inactive
33 | O=C(NCC1CCN(Cc2cccc(C(F)(F)F)c2)C1)c1cc(-c2cccc(Cl)c2)cs1 (configuration not stated) | 14% | 15% | -5% | 93% (active) | inactive | inactive | inactive | inactive
34 | c1ccc2c(c1)ncc1c3ccccc3[nH]c21 | 36% | -1% | -6% | 95% (active) | inactive | inactive | inactive | inactive
35 | C[C@H](Nc1c(Nc2ccc3[nH]ccc3c2)c(=O)c1=O)C1CCCCC1 | 11% | 7% | 6% | 96% (active) | inactive | inactive | inactive | inactive
36 | Nc1nc(N)c2cc(NS(=O)(=O)c3ccc(-c4ccccc4)cc3)ccc2n1 | 54% (active) | 7% | -3% | 102% (active) | inactive | inactive | inactive | inactive
37 | Cc1cccc2c3c([nH]c12)C1(CCN(CCc2ccccc2)CC1)NC(C(=O)NCc1ccccc1)C3 (configuration not stated) | 52% (active) | 10% | -9% | 86% (active) | inactive | inactive | inactive | inactive
38 | N#Cc1ccc(-c2ccc(C(=O)NC3CCN(CCN4CCC(c5cn(CCO)c6ccccc56)CC4)CC3)cc2)cc1 | 79% (active) | 30% | -2% | 100% (active) | inactive | inactive | inactive | inactive
39 | Cc1cc(OCC2CCCN(c3ncc(C(=O)NC4CC4)cc3Cl)C2)ccc1F (configuration not stated) | 68% (active) | 3% | -1% | 88% (active) | inactive | inactive | inactive | inactive
